Reference: the supplement of paper PMC4894684
Counter-ions that a name gives are not always drawn. ± gives the standard deviation of the averaged measurements.

Tested on: Toxoplasma gondii RH (in HFF)
Assay: parasite growth relative to the screen mean (all compounds = 100%); higher = less inhibition of parasite growth
Conditions: 5 µM; 72 h; oxygen 21 %
How it was run: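 RH β-Gal–GFP Toxoplasma at MOI 1:5 was used to infect confluent human foreskin fibroblasts in 96-well plates within 2 h of pin-transferring compounds to 5 µM final. After 72 h at 21% O2, parasite number was determined by CPRG β-Gal assay against standard curves on the same plate. Growth is relative to the screen mean and averaged over two screens, with all compounds = 100%.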

| SMILES | parasite growth |
| --- | --- |
| Nc1nc2ccc(OC(F)(F)F)cc2s1 [Riluzole hydrochloride] | 88.1 ± 11% |
| CC1(C)Oc2ccc(C#N)cc2[C@@H](N2CCCC2=O)[C@@H]1O [Levcromakalim] | 158 ± 31% |
| COCCOC(=O)C1=C(C)NC(C)=C(C(=O)OC/C=C/c2ccccc2)C1c1cccc([N+](=O)[O-])c1 (configuration not stated) [Cilnidipine] | 27.9 ± 21% |
| Cc1cccc(Nc2cc(Cl)nc(SCC(=O)O)n2)c1C | 108.5 ± 0.57% |
| CNc1cc2c(Nc3cccc(Br)c3)ncnc2cn1 | 128 ± 11% |
| O=C(O)c1c(Sc2ccccc2)c2cc(Cl)ccc2n1Cc1ccc(Cl)cc1 | 88.5 ± 6.7% |
| Nc1[nH]nc2nc3ccccc3nc12 | 142.8 ± 0.82% |
| CCCCOc1cc(CC2CNC(=O)N2)ccc1OC (configuration not stated) | 156 ± 27% |
| Cc1ccccc1N=Nc1ccc(NC(=O)c2ccnn2C)c(C)c1 | 82.7 ± 23% |
| CCS(=O)(=O)N(C)[C@H]1c2cc(C#N)ccc2OC(C)(C)[C@@H]1O [(-)-[3R,4S]-Chromanol 293B] | 121 ± 9.2% |
| Cc1nn(-c2ccccc2)c(C)c1C=NN1CCN(Cc2ccccc2)CC1 | 141 ± 26% |
| CC[C@@H]1Cn2c(c3nc(-c4ccccc4)nc-3n(C)c2=O)N1 | 96.8 ± 13% |
| CC1(C)CCC(C)(C)c2cc(C3(c4ccc(C(=O)O)cc4)OCCO3)ccc21 | 115 ± 34% |
| CC(C)c1onc(-c2c(Cl)cccc2Cl)c1COc1ccc(/C=C/c2cccc(C(=O)O)c2)c(Cl)c1 | 95.6 ± 18% |
| O=C1CC2(CCCC2)CC(=O)N1CCCCN1CCN(c2ncccn2)CC1 [Buspirone hydrochloride] | 171 ± 21% |
| C[C@@H](CN1CC(=O)NC(=O)C1)N1CC(=O)NC(=O)C1 [Dexrazoxane hydrochloride] | 102 ± 13% |
| Cc1cc(C)c(/C=C2\C(=O)Nc3ccccc32)[nH]1 | 198 ± 12% |
| CN/C(=N\CCSCc1nc[nH]c1C)NC#N [Cimetidine] | 118 ± 10% |
| N#C/C(=C\c1ccc(O)c(O)c1)C(=O)OCCc1cccs1 | 132 ± 15% |
| Cc1c(NC(=O)N2CCOCC2)ccc2c1c1ccccc1n2C(C)C | 144 ± 4.9% |
| COc1ccc(CCCOC(Cn2ccnc2)c2ccc(OC)cc2)cc1 (configuration not stated) | 95.6 ± 24% |
| CCCCCCN(CCCCCC)C(=O)Cc1c(-c2ccc(F)cc2)[nH]c2ccccc12 | 151 ± 28% |
| c1ccc(C(NCCNC(c2ccccc2)c2ccccc2)c2ccccc2)cc1 [AMN 082 dihydrochloride] | 35.1 ± 15% |
| c1cc(CN2CCCCC2)cc(OCCCNc2nc3ccccc3s2)c1 [Zolantidine dimaleate] | 112 ± 4.6% |

| SMILES | parasite growth |
| --- | --- |
| CCC(CC)(CC(=O)Nc1cccc(/C=C/c2nc(C3CCC3)cs2)c1)C(=O)O [Cinalukast] | 115 ± 12% |
| Nc1nc(NCC2CCC(CNS(=O)(=O)c3cccc4ccccc34)CC2)nc2ccccc12 (configuration not stated) | < 0% |
| CCCOc1ccccc1-c1nc2[nH]nnc2c(=O)[nH]1 [Zaprinast] | 98.3 ± 14% |
| CC(C)SC(=N)N [S-Isopropylisothiourea hydrobromide] | 97.1 ± 3.1% |
| c1ccc(CN2CCC3(CCc4ccccc43)CC2)cc1 [L-693,403 maleate] | 135 ± 10% |
| Nc1nccc(-c2ccc3noc(-c4ccc(Cl)cc4)c3c2)n1 [PIM 1 Inhibitor 2] | 69.9 ± 15% |
| N[C@H](C(=O)O)c1ccc(O)c(C(=O)O)c1 [(S)-3-Carboxy-4-hydroxyphenylglycine] | 153 ± 9.2% |
| O/N=C/c1ccc(-c2ccc(O)c(F)c2)c(Cl)c1O | < 0% |
| CN=c1nc(-c2ccccc2)n(-c2ccccc2)s1 | 127 ± 29% |
| N=C(N)NC(=N)Nc1ccccc1 [1-Phenylbiguanide hydrochloride] | 91.9 ± 21% |
| COc1cccc(NC(=O)/C=C/c2ccc(Cl)cc2)c1 | 136.1 ± 0.67% |
| O=c1cc(-c2cccc3c2Sc2ccccc2S3)oc(N2CCOCC2)c1 | 112 ± 15% |
| Clc1ccccc1CNCC1CCC(CNCc2ccccc2Cl)CC1 (configuration not stated) | 38.9 ± 23% |
| C=C1/C(=C\C=C2/CCC[C@]3(C)[C@@H]([C@H](C)/C=C/[C@@H](O)C4CC4)CC[C@@H]23)C[C@@H](O)C[C@@H]1O [Calcipotriol] | 81.2 ± 8.2% |
| OC(CN1CCN(c2cccc(Cl)c2)CC1)C(c1ccccc1)c1ccccc1 (configuration not stated) | 147 ± 28% |
| CCN(CC)CCCCC1CCN(CC(=O)N2c3ccccc3C(=O)Nc3cccnc32)CC1 | 141 ± 17% |
| CN(C)C(=O)C(=O)c1cn(C)c2cc(Cl)c(C(=O)N3CCC(Cc4ccc(F)cc4)CC3)cc12 | 140 ± 28% |
| Cc1[nH]c(/C=C2\C(=O)Nc3ccccc32)c(C)c1CCC(=O)O | 102 ± 8.8% |
| O=c1[nH]c2cc(Cl)ccc2c(O)c1-c1cccc(Oc2ccccc2)c1 | 103 ± 19% |
| COc1ccc2c3c1O[C@H]1C[C@@H](O)C=C[C@@]31CCN(C)C2 [Galanthamine hydrobromide] | 138 ± 30% |
| Cc1oncc1C(=O)Nc1ccc(C(F)(F)F)cc1 [Leflunomide] | 106 ± 61% |
| NC(C(=O)O)c1ccc(C(=O)O)c(C(=O)O)c1 (racemic) | 101 ± 31% |
| N[C@@H](CSS(=O)(=O)O)C(=O)O [S-Sulfo-L-cysteine sodium salt] | 101 ± 6.6% |
| CC(C)NCC(O)c1ccc(O)c(O)c1 (configuration not stated) [Isoproterenol hydrochloride] | 172 ± 14% |

| SMILES | parasite growth |
| --- | --- |
| Oc1ccc(-c2c(-c3ccccc3)nn3c(C(F)(F)F)cc(C(F)(F)F)nc23)cc1 | 170 ± 8.6% |
| COc1nc(C)nc(Cl)c1NC1=NCCN1 [Moxonidine hydrochloride] | 108 ± 27% |
| Nc1nc2ccc(Cl)cc2c2nc(-c3ccco3)nn12 | 131 ± 14% |
| COc1ccc(CCN(C)CCCOc2ccc(S(=O)(=O)c3c(C(C)C)c4ccccc4n3C)cc2)cc1OC | < 0% |
| COc1ccc(NC(=O)c2cc(OCCCN(C)C)nn2Cc2ccccc2)cc1 [CFM 1571 hydrochloride] | 106 ± 4.8% |
| Nc1nc2c(cnn2CCc2ccccc2)c2nc(-c3ccco3)nn12 | 100 ± 39% |
| Nc1nc(F)nc2c1ncn2[C@@H]1O[C@H](CO)[C@@H](O)[C@@H]1O [Fludarabine] | 102 ± 10% |
| CC(=O)N[C@@H](CC(=O)N[C@@H](CCC(=O)O)C(=O)O)C(=O)O [Spaglumic acid] | 131 ± 6.6% |
| Oc1c2ccccc2c2c3c(cccc13)N=N2 | 7.23 ± 4.4% |
| CNCCC(Oc1ccccc1OC)c1ccccc1 (configuration not stated) [Nisoxetine hydrochloride] | 67 ± 20% |
| N#Cc1cc2nc(O)c(O)nc2cc1[N+](=O)[O-] [CNQX disodium salt] | 133 ± 37% |
| c1ccc2sc(N3CCN(Cc4ccc5c(c4)OCO5)CC3)nc2c1 [2-[1-(4-Piperonyl)piperazinyl]benzothiazole] | 113 ± 20% |
| CCCCC1CCC(c2nc(-c3ccncc3)no2)CC1 (configuration not stated) | 81.9 ± 14% |
| O=C(Nc1ccccc1)N[C@@H]1C[C@@H](C(=O)O)Nc2cc(Cl)cc(Cl)c21 | 104 ± 3.9% |
| c1ccc(C(NCc2cccnc2)(c2ccccc2)c2ccccc2)cc1 | 48.8 ± 13% |
| CC(C)N(CCC(=O)c1ccc2ccccc2c1)Cc1ccccc1 | 77.6 ± 4.8% |
| O=c1cc(-c2ccc(O)cc2)oc2cc(O)cc(O)c12 [Apigenin] | 102 ± 21% |
| N[C@H](C(=O)O)c1cc(O)cc(O)c1 | 119 ± 4.9% |
| Nc1nc2c(ccc3ccccc32)s1 | 158 ± 11% |
| COC(=O)[C@@H]1CC2=CC(=O)CC[C@]2(C)[C@@]23O[C@@H]2C[C@@]2(C)[C@@H](CC[C@@]24CCC(=O)O4)[C@H]13 [Eplerenone] | 132 ± 22% |
| CCCCc1nc2ccn(Cc3cccs3)c(=O)c2n1Cc1ccc(-c2ccccc2-c2nn[nH]n2)cc1 | 104 ± 12% |
| Cc1c(C(=O)NC2CCCCC2)sc2nc3ccc(N)cc3n12 | 183 ± 33% |
| C#CCN1C(C)=C(C(=O)OC)C(c2cccc([N+](=O)[O-])c2)C(C(=O)OCC)=C1C (configuration not stated) | 157 ± 2.2% |
| CC(C)NC[C@@H](O)COc1cccc2ccccc12 [(R)-(+)-Propranolol hydrochloride] | 87.15 ± 0.86% |
